Screens deposited in PubChem BioAssay by National Center for Advancing Translational Sciences (NCATS).
Shown are actives, neighbours in structure and some others; about 19% of the full set was active somewhere.
DT40 TDP1 no CPT: qHTS for Inhibitors of human tyrosyl-DNA phosphodiesterase 1 (TDP1): qHTS in cells in absence of CPT; AID 686978, 2013; DT40 Tdp1-/- hTDP1 cells, no CPT, ATP luminescence, 48 h; Potency, µM (top dose mostly 46.2 µM), hits mostly inhibitors; hit rate 15% among 420,000; further: nearly all actives have a fitted effect of over 55% in size
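Growth kinetics read by CellTiter-Glo luminescence after ≥48 hr at 37 °C. Cells: DT40 Tdp1-/- stably carrying human TDP1, 400 per well, compound exposure in the absence of CPT (DMSO vehicle).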
MCF10A rereplic: induces DNA re-replication in MCF 10a normal breast cells. MCF 10A DNA re-replication, Hoechst nuclear intensity, 48 h. hit rate 2.9% among 350,000. AID 624296. Potency, µM (top dose mostly 46.1 µM), most hits filed as activators; further: nearly all actives have a fitted effect of over 50% in size
IL-1B inflam inh: inflammasome signaling inhibition, IL-1 beta readout. THP-1 LPS/ATP IL-1B secretion, AlphaLISA, 16 h; hits give low values. activity change, % at 57.5 µM. hit rate 4.7% among 360,000. AID 743279; in the data active means activity change below about -50%; inconclusive means mostly about -30% to -49%
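Secreted IL-1B measured by AlphaLISA bead assay after 16 h compound exposure of THP-1 cells; compounds (final up to 57.5 uM) added 1 h before LPS (250 ng/mL) and ATP (1.25 mM) stimulation; lower signal means less secretion.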
Chronic BCR inh: inhibitors of chronic active B-cell receptor signaling; Potency, µM (top dose mostly 46.1 µM), most hits filed as inhibitors; hit rate 0.05% among 340,000; ABC-DLBCL IkBa-CBG/CBR reporter, luminescence ratio, 4 h; AID 493014; active means well fitted inhibition curve with a large enough effect in the signal ratio, with a control signal flat, not every such curve was filed as active; inconclusive means small, poorly fitted or top-dose-only effect, or effect the other way, or a change in a side signal; the % refers to the signal ratio
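TMD8 human ABC-DLBCL cells with doxycycline-inducible IκBα–green luciferase fusion and unfused red luciferase, in 0.5% FBS medium; compounds up to 46 uM, 4 h at 37C. Green/red luminescence ratio, filter-overlap corrected, fitted to concentration-response curves.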
SW480 rereplic: inducers of DNA re-replication in SW480 colon cancer cells; Potency, µM (top dose mostly 46.1 µM), hits mostly activators; SW480 DNA re-replication, Hoechst DNA content imaging, 48 h; AID 624297; hit rate 1.8% among 340,000; further: nearly all actives have a fitted effect of over 55% in size
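Compounds, transferred as 23 nL by pin tool, were incubated with cells for 48 hr; DNA content per nucleus was then quantified by Hoechst staining and fluorescence plate imaging.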
DT40 TDP1 CPT: growth inhibition of DT40 Tdp1-/-;hTDP1 cells with camptothecin (screen for TDP1 inhibitors) | hit rate 12% among 420,000 | chicken DT40 Tdp1-/-;hTDP1 cells + 20 nM CPT, ATP luminescence, 48 h | Potency, µM (highest dose often 46.2 µM), most hits filed as inhibitors; further: nearly all actives have a fitted effect of over 55% in size
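Chicken DT40 Tdp1-/- cells complemented with human TDP1, 400 cells/well, exposed to compounds plus 20 nM camptothecin for at least 48 h at 37 C; viability read as ATP content by CellTiter-Glo luminescence.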
Numbers stand for hits; [ ] = dose if it differs, or a comment. Unless noted, the call rests on the fitted dose curve; in most records, active means well fitted curve in the direction sought with a large enough effect; inconclusive means small, poorly fitted or top-dose-only effect, or another doubt; inactive means no such curve, though single readings can be large; an effect the other way counts as inactive or inconclusive.

For Cc1ccc(NC(=O)COc2ccc(-n3cnnn3)cc2)cc1C the results were DT40 TDP1 no CPT inactive, MCF10A rereplic inactive, IL-1B inflam inh inactive, Chronic BCR inh inactive, SW480 rereplic inactive and DT40 TDP1 CPT inactive.
For Cc1cccc(-c2nnc(SCc3ccc(C#N)cc3)n2Cc2ccco2)c1 the results were DT40 TDP1 no CPT 23.1µM, MCF10A rereplic inconclusive, IL-1B inflam inh inactive, Chronic BCR inh inactive, SW480 rereplic inactive and DT40 TDP1 CPT inconclusive.
For O=C(NNC(=S)NC(=O)c1cccs1)c1ccc(NC(=O)c2ccccc2)cc1 the results were DT40 TDP1 no CPT inconclusive, MCF10A rereplic inconclusive, IL-1B inflam inh inactive, Chronic BCR inh inactive, SW480 rereplic inconclusive and DT40 TDP1 CPT 25.9µM.
Screening CCOC1=C2[C@@H](CN(S(=O)(=O)c3ccc(C)cc3)[C@H]2c2ccccc2Cl)[C@H]2C(=O)NC(=O)[C@H]2C1 returned DT40 TDP1 no CPT inconclusive, IL-1B inflam inh inactive and DT40 TDP1 CPT inconclusive.
`COCC(=O)N1CCN(c2cccc(Cl)c2)CC1` gave DT40 TDP1 no CPT inactive, MCF10A rereplic inactive, IL-1B inflam inh inactive, Chronic BCR inh inconclusive, SW480 rereplic inactive and DT40 TDP1 CPT inactive.
For O=C(NCCc1csc(-c2cccc(F)c2)n1)c1cccs1 the results were DT40 TDP1 no CPT 16µM and DT40 TDP1 CPT inconclusive.
`N#Cc1c(-n2ncnc2-c2ccccc2Cl)sc2c1CCCCC2` gave DT40 TDP1 no CPT inactive and DT40 TDP1 CPT inactive.
`C=CCn1c(C)cc(-c2csc(NCC)n2)c1C` gave DT40 TDP1 no CPT inconclusive, MCF10A rereplic inconclusive, IL-1B inflam inh -55.1, Chronic BCR inh inactive, SW480 rereplic inconclusive and DT40 TDP1 CPT inconclusive.
For COc1ccccc1C(CNC(=O)c1ccco1)N1CCCC1 (centres undefined) the results were DT40 TDP1 no CPT inactive, MCF10A rereplic inactive, IL-1B inflam inh inactive, Chronic BCR inh inactive, SW480 rereplic inactive and DT40 TDP1 CPT inactive.
For CCOc1ccc2nc(NC(=O)Cn3[nH]c(=O)c4ccccc4c3=O)sc2c1 the results were DT40 TDP1 no CPT 23.1µM, MCF10A rereplic 20.6µM, IL-1B inflam inh inactive, Chronic BCR inh inactive, SW480 rereplic inactive and DT40 TDP1 CPT 23.1µM.
`COc1cc(OC)cc(C(=O)Nc2ccc3c(c2)N(C2CCCC2)C(=O)c2ccccc2S3)c1` gave DT40 TDP1 no CPT inconclusive, Chronic BCR inh inconclusive and DT40 TDP1 CPT inactive.
For CC(C)(C)c1cc(NC(=O)Nc2ccc(Cl)cc2Cl)no1 the results were DT40 TDP1 no CPT inconclusive, MCF10A rereplic 18µM, IL-1B inflam inh inactive, Chronic BCR inh inconclusive, SW480 rereplic inactive and DT40 TDP1 CPT inconclusive.
Screening CC(C)(c1ccccc1)c1ccc(OCCCN2CCNCC2)cc1 returned DT40 TDP1 no CPT 7.3µM, MCF10A rereplic inconclusive, IL-1B inflam inh -80, Chronic BCR inh inconclusive, SW480 rereplic inconclusive and DT40 TDP1 CPT 5.8µM.
For CCc1ccc(-c2nnn(CC(=O)N(C3CCCC3)C3CCS(=O)(=O)C3)n2)cc1 (centres undefined) the results were DT40 TDP1 no CPT inactive, MCF10A rereplic inactive, IL-1B inflam inh inactive, Chronic BCR inh inconclusive, SW480 rereplic inconclusive and DT40 TDP1 CPT inactive.
Screening CC(C)c1cnc2c(c1SCc1cccc(F)c1)c(=O)n(C)c(=O)n2C returned DT40 TDP1 no CPT 23µM and DT40 TDP1 CPT 16µM.
For O=C(NCCc1c[nH]c2ccccc12)c1cc(S(=O)(=O)N2CCCCC2)ccc1N1CCOCC1 the results were DT40 TDP1 no CPT 13µM, MCF10A rereplic inactive, IL-1B inflam inh inactive, Chronic BCR inh inactive, SW480 rereplic inactive and DT40 TDP1 CPT inconclusive.
Screening Nc1nc(N)nc(-c2cc([N+](=O)[O-])ccc2O)n1 returned DT40 TDP1 no CPT inactive, MCF10A rereplic inconclusive, IL-1B inflam inh inactive, Chronic BCR inh inconclusive, SW480 rereplic inconclusive and DT40 TDP1 CPT inactive.
For CCOC(=O)c1ccc(N2C(=O)c3[nH]nc(-c4ccc(OC)cc4)c3C2c2ccccc2Cl)cc1 (centres undefined) the results were DT40 TDP1 no CPT 23µM and DT40 TDP1 CPT 18µM.
`COc1ccc(-c2nc3ccc(NS(=O)(=O)c4ccccc4)cc3o2)cc1` gave DT40 TDP1 no CPT inactive and DT40 TDP1 CPT inconclusive.
CCOC1=C2[C@H](c3ccccc3Cl)N(S(=O)(=O)c3ccc(C)cc3)C[C@H]2C(C#N)(C#N)C(C#N)(C#N)C1 was read as DT40 TDP1 no CPT 9.2µM, IL-1B inflam inh inconclusive and DT40 TDP1 CPT 4.61µM.
Cc1ccc(CN2CCN(/N=C/c3cccnc3)CC2)cc1 was read as DT40 TDP1 no CPT inactive, MCF10A rereplic inactive, IL-1B inflam inh inactive, Chronic BCR inh inactive, SW480 rereplic inactive and DT40 TDP1 CPT inactive.
CC1CCCN(c2nc3c(c(=O)n(C)c(=O)n3C)n2Cc2ccccc2)C1 (centres undefined) was read as DT40 TDP1 no CPT 23µM, MCF10A rereplic inconclusive, IL-1B inflam inh inactive, Chronic BCR inh inactive, SW480 rereplic inactive and DT40 TDP1 CPT inconclusive.
`CCOC(=O)CSc1nc2c(sc3ccccc32)c(=O)n1CCc1ccccc1` gave DT40 TDP1 no CPT inconclusive, Chronic BCR inh inactive and DT40 TDP1 CPT inactive.
Cn1c(NC(=O)c2ccc(S(=O)(=O)N3CCOCC3)cc2)cc(=O)n(C)c1=O was read as DT40 TDP1 no CPT inactive, MCF10A rereplic inactive, IL-1B inflam inh inactive, Chronic BCR inh inactive, SW480 rereplic inactive and DT40 TDP1 CPT inactive.
Screening CCOc1ccc(CNC(=O)C(C)n2ccc3cc(S(=O)(=O)N4CCCC4)ccc32)cc1 (centres undefined) returned DT40 TDP1 no CPT 21µM, MCF10A rereplic inactive, IL-1B inflam inh inactive, Chronic BCR inh inactive, SW480 rereplic inactive and DT40 TDP1 CPT inconclusive.
`COc1cccc(C2CC(=O)Nc3cc4c(cc32)OCCO4)c1OC` (centres undefined) gave DT40 TDP1 no CPT 18µM and DT40 TDP1 CPT 21µM.
COc1ccc(OC)c(CCNC(=O)CN2C(=O)CCSc3ccccc32)c1 was read as DT40 TDP1 no CPT inactive, MCF10A rereplic inactive, IL-1B inflam inh inactive, Chronic BCR inh inactive, SW480 rereplic inactive and DT40 TDP1 CPT inactive.
O=C(CSc1nc(=O)n2ccccc2n1)NC1CCCCC1 was read as DT40 TDP1 no CPT inactive, MCF10A rereplic inactive, IL-1B inflam inh inactive, Chronic BCR inh inactive, SW480 rereplic inactive and DT40 TDP1 CPT inactive.
